# Experimental data: PubChem BioAssay (Tox21)
# Results filed as inconclusive are left out. The source made the active and inactive calls. Calls follow the shape of the dose curve; as a rule, active = well fitted cell-killing curve with a large enough effect in the repeat runs; inconclusive = weak or mixed curves, or effect the other way; inactive = flat fitted curve, though single readings scatter. Where a SMILES comes first, the peptide text is derived from it. [ ]: non-standard residue; d: D form. pGlu = O=C1CC[C@@H](C(=O)O)N1
# Experiment: qHTS assay to identify small molecule antagonists of the estrogen receptor alpha (ER-alpha) signaling pathway using the BG1 cell line in the presence of 0.1 nM 17-beta-estradiol - cell viability counter screen (AID 1259241); also: nearly all actives have a fitted effect of over 40% in size
# Conditions: VM7Luc4E2 (BG1) viability, CellTiter-Fluor protease, 22 h, 0.1 nM estradiol agonist added; series mostly up to 92.4 µM
# From the text: National Center for Advancing Translational Sciences [NCATS]
# NIH Chemical Genomics Center [NCGC]
# U.S. Environmental Protection Agency [EPA]
# National Institutes of Environmental Health Sciences [NIEHS]
# National Toxicology Program [NTP]
# U.S. Food and Drug Administration [FDA]
# Estrogen receptor (ER), a member of the nuclear hormone receptor plays an important role in development, metabolic homeostasis and reproduction. Two subtypes of ER, ER-alpha and ER-beta, have similar expression patterns with some uniqueness in both types. Endocrine disrupting chemicals (EDCs) and their interactions with steroid hormone receptors like ER causes disruption of normal endocrine function. Therefore, it is important to understand the effect of environmental chemicals in ER signaling pathway. For identifying ER antagonists, VM7Luc4E2 cell line was used to screen against Tox21 compound libraries.
# VM7Luc4E2 cell line (provided by Denison MS, University of California) endogenously express full-length ER-alpha and is stably transfected with a plasmid containing four estrogen responsive elements (ERE) upstream of a luciferase reporter gene. The current screening for identification of ER-alpha inhibitors against Tox21 compound libraries used lower concentration (0.1 nM) of 17beta-Estradiol as a stimulator. The cytotoxicity of the Tox21 compound libraries against VM7Luc4E2 cell line was tested by measuring live-cell protease activity using CellTiter-Fluor assay in the same wells.
# Tox21 Assay Protocol Summary:
# VM7Luc4E2 cells were cultured in phenol red free assay medium containing 10% charcoal stripped FBS for 5 days prior to the assay. The cells were dispensed at 4,000 cells/well in 4 uL of assay medium into white wall/solid-bottom 1536-well plates (Corning Life Sciences, Corning, NY) using a Multidrop Combi (ThermoFisher Scientific, Waltham, MA) dispenser. After the assay plates were incubated at 37C and 5% CO2 for 24 hr, 23 nL of compounds dissolved in DMSO, positive controls or DMSO only was transferred to the assay plates by a Pintool station (Kalypsys, San Diego, CA). The transfer of compounds was followed by the addition of 1 uL of 0.1 nM (final concentration) agonist (17beta-Estradiol)/assay medium using a Flying Reagent Dispenser (FRD, Aurora Discovery, San Diego, CA). The plates were incubated at 37C and 5% CO2 for 22 hr. For cytotoxicity assay, 1 uL of CellTiter-Fluor reagent (Promega Corporation, Madison, WI) was added to each well using the FRD and after 30 min incubation at 37C and 5% CO2, The fluorescence intensity was measured using ViewLux plate reader (PerkinElmer, Shelton, CT).
row,SMILES,outcome
1,Nc1ccccn1,inactive
2,CCOc1c(N2CCOCC2)cnn(C)c1=O,inactive
3,CCN(CC#N)c1cccc(C)c1,inactive
4,CCOC(=O)COc1cc(-n2ncc(C(F)(F)F)c(C)c2=O)c(F)cc1Cl,inactive
5,CC(C)COC(=O)c1ccc(N)cc1,inactive
6,Cc1cccc(C)c1NC(=O)CC12CCCN1CCC2,inactive
7,CCCCOCCOC(=O)CCCCCCCCC(=O)OCCOCCCC,inactive
8,CC1=NN(c2cccc(S(=O)(=O)O)c2)C(=O)C1,inactive
9,Nc1ccn([C@@H]2O[C@H](CO)[C@@H](O)C2(F)F)c(=O)n1,inactive
10,NCCCC[C@H](N[C@@H](CCc1ccccc1)C(=O)O)C(=O)N1CCC[C@H]1C(=O)O,inactive
11,Cc1coc2ccccc2c1=O,inactive
12,CC(C)CCCO,inactive
13,CCC1C(=O)OCC1Cc1cncn1C (stereo not given),inactive
14,NC(=O)Cc1cccc2ccccc12,inactive
15,CC1(C)OC[C@@H](COC(=O)CCc2ccc(OC[C@@H](O)CNCCNC(=O)N3CCOCC3)cc2)O1,inactive
16,CC1=CC(=O)[C@H]2C[C@@H]1C2(C)C,inactive
17,FB(F)F,inactive
18,C=COC(=O)C(C)(CC)CCC(C)C (stereo not given),inactive
19,CCOC(=O)C(=O)CCCCCCl,inactive
20,CCNC(=O)[C@@H]1CCCN1C(=O)[C@H](CCCN=C(N)N)NC(=O)[C@H](CC(C)C)NC(=O)CNC(=O)[C@H](Cc1ccc(O)cc1)NC(=O)[C@H](CO)NC(=O)[C@H](Cc1c[nH]c2ccccc12)NC(=O)[C@H](Cc1cnc[nH]1)NC(=O)[C@@H]1CCC(=O)N1 ([pGlu]HWSYGLRP-NHEt),inactive

row,SMILES,outcome
1,C[N+](C)(C)CCCCCCCCCC[N+](C)(C)C,inactive
2,CCCCOCCOC(=O)COc1cc(Cl)c(Cl)cc1Cl,inactive
3,CC(C#N)(CCC(=O)O)N=NC(C)(C#N)CCC(=O)O (stereo not given),inactive
4,c1ccc(CCc2ccccc2)cc1,inactive
5,Nc1ccn([C@@H]2O[C@H](CO)[C@@H](O)[C@@H]2O)c(=O)n1,inactive
6,CC1=CCC(O)(C(C)C)CC1 (stereo not given),inactive
7,CO[Si](C)(OC)c1ccccc1,inactive
8,C[N+](C)(CCOc1ccccc1)Cc1cccs1,inactive
9,CCC(C)(CCCC(C)C)OC(C)=O (stereo not given),inactive
10,C=COCC1CCC(COC=C)CC1 (stereo not given),inactive
11,CCOC(=O)CCC(=O)OCC,inactive
12,CCCCCCCCCC[N+](C)(C)[O-],inactive
13,Cc1onc(-c2c(Cl)cccc2Cl)c1C(=O)Cl,inactive
14,C=C(C)C(=O)OCCOCCOCCOCCOC(=O)C(=C)C,inactive
15,CC(N)C12CC3CC(CC(C3)C1)C2 (stereo not given),inactive
16,COC(=O)Nc1ccc(Cl)c(Cl)c1,inactive
17,C[C@@H]1CCC[C@H](C)N1,inactive
18,CN(C)C(=O)Oc1ccc[n+](C)c1,inactive
19,COc1ccc2cc1Oc1cc3c(cc1OC)CC[N+](C)(C)[C@H]3Cc1ccc(cc1)Oc1c(OC)c(OC)cc3c1[C@@H](C2)[N+](C)(C)CC3,inactive
20,CCCC(C)C(=O)OCC (stereo not given),inactive
